Measured values from the antibiotic and cytotoxicity screens of Wong et al. (2023).
Out of some 39,000 compounds screened, about 1,500 (3.8%) were called active. Only a selection was taken, and actives are over-represented in it overall.

system: HSkMC (human skeletal muscle cells); assay: cytotoxicity call (relative viability < 0.9); details: 10 µM

SMILES | cytotoxicity call
CC(=CCO)CCC(C)CCCC(C)CCCC(C)C (centres undefined) | active
CC(C)NC(=O)Nc1ccc2c(c1)C(=O)N([C@@H](C)CO)C[C@@H](C)[C@H](CN(C)S(=O)(=O)c1cn(C)cn1)OCCCC[C@H](C)O2 | inactive
C[C@H]1CCCCO[C@@H](CN(C)CC2CCCCC2)[C@@H](C)CN([C@@H](C)CO)C(=O)c2cc(NC(=O)Nc3ccc(F)cc3)ccc2O1 | inactive
C[C@@H]1CN([C@@H](C)CO)C(=O)c2cccc(NC(=O)Nc3ccc(F)cc3)c2O[C@@H]1CN(C)Cc1ccc(C(F)(F)F)cc1 | inactive
O=C(O)C1C(=CCO)OC2CC(=O)N21.[LiH] (centres undefined) | inactive
Cc1noc(C)c1NC(=O)N(C)C[C@@H]1OCCCC[C@H](C)Oc2ccc(NS(=O)(=O)c3ccccc3)cc2C(=O)N([C@@H](C)CO)C[C@@H]1C | inactive
C[C@@H]1CN([C@H](C)CO)C(=O)c2cc(NC(=O)Nc3cccc4ccccc34)ccc2O[C@H]1CN(C)Cc1ccc(C(=O)O)cc1 | inactive
CCC1(O)C(=O)OCc2c1cc1n(c2=O)Cc2cc3c(CN(C)C)c(O)ccc3nc2-1.Cl (centres undefined) | inactive
CC(C)C[C@H]1NC(=O)N(C)C1=O | inactive
O=C(C[C@@H]1C[C@@H]2c3cc(NS(=O)(=O)c4ccc(F)cc4)ccc3O[C@@H]2[C@@H](CO)O1)NC1CCCC1 | inactive
COc1ccc(C#Cc2ccc3c(c2)[C@]2(C(=O)N3)[C@H](C(=O)N3CCc4cc(OC)c(OC)cc4C3)[C@H]3C(=O)O[C@H](c4ccccc4)[C@H](c4ccccc4)N3[C@@H]2c2ccc(O)cc2)cc1 | inactive
C[C@@H]1CN([C@@H](C)CO)C(=O)c2cccc(NC(=O)Nc3ccccc3)c2O[C@@H]1CN(C)Cc1ccc(C(F)(F)F)cc1 | inactive
COc1ccc(NC(=O)N(C)C[C@H]2Oc3c(NC(=O)c4cnccn4)cccc3C(=O)N([C@@H](C)CO)C[C@H]2C)cc1 | inactive
C[C@@H]1CCCCO[C@H](CN(C)C(=O)NC2CCCCC2)[C@H](C)CN([C@H](C)CO)C(=O)c2cc(NC(=O)Nc3ccc(F)cc3)ccc2O1 | inactive
O=C(Nc1ccc(-c2nc3ccc(NC(=O)c4ccccc4[N+](=O)[O-])cc3[nH]2)cc1)c1ccccc1[N+](=O)[O-] | inactive
O=C1NC[C@@H](c2ccccc2)OC(=O)[C@H](Cc2ccc(F)cc2)CCC=CC[C@@H]1CC(=O)N(CCO)Cc1ccccc1 | inactive
Cc1noc(C)c1S(=O)(=O)N(C)C[C@@H]1Oc2ccc(NC(=O)C3CC3)cc2CC(=O)N([C@H](C)CO)C[C@@H]1C | inactive
COc1ccc(NC(=O)N2CCCCN3[C@H](CN(C)C(C)=O)[C@H](c4ccc(C#Cc5ccccc5)cc4)[C@@H]3C2)cc1 | active
O=C(C[C@@H]1CC[C@H](NC(=O)CN2CCOCC2)[C@@H](CO)O1)NCc1cccc(F)c1 | inactive
C[C@H]1CN([C@@H](C)CO)C(=O)Cc2cc(NS(=O)(=O)c3ccc(Cl)cc3)ccc2O[C@H]1CN(C)S(=O)(=O)c1cn(C)cn1 | inactive
COc1ccc(S(=O)(=O)N(C)C[C@H]2Oc3c(NC(=O)Nc4c(C)noc4C)cccc3C(=O)N([C@@H](C)CO)C[C@H]2C)cc1 | inactive
C[C@H](CO)N1C[C@H](C)[C@@H](CN(C)Cc2ccc(Oc3ccccc3)cc2)Oc2ccc(NS(=O)(=O)c3ccc(Cl)cc3)cc2C1=O | inactive

SMILES | cytotoxicity call
COc1ccc(NC(=O)Nc2ccc3c(c2)C(=O)N([C@@H](C)CO)C[C@H](C)[C@H](CN(C)Cc2ccc(C(F)(F)F)cc2)OCCCC[C@@H](C)O3)cc1 | inactive
C[C@@H]1CN([C@@H](C)CO)C(=O)c2cccc(NS(C)(=O)=O)c2O[C@H]1CN(C)C(=O)Nc1ccc(C(F)(F)F)cc1 | inactive
C[C@H]1CN([C@@H](C)CO)C(=O)c2cccc(NC(=O)Nc3ccccc3)c2O[C@@H]1CN(C)Cc1ccc(Cl)c(Cl)c1 | active
COc1ccc(S(=O)(=O)Nc2ccc3c(c2)C(=O)N([C@@H](C)CO)C[C@@H](C)[C@@H](CN(C)Cc2ccc(Cl)c(Cl)c2)O3)cc1 | active
C[C@@H]1CN([C@@H](C)CO)C(=O)c2cc(NC(=O)Nc3ccc(C(F)(F)F)cc3)ccc2O[C@@H](C)CCCCO[C@@H]1CN(C)Cc1ccc2c(c1)OCO2 | inactive
C[C@H](CO)N1C[C@H](C)[C@H](CN(C)Cc2ccc(C(F)(F)F)cc2)Oc2ccc(NC(=O)Nc3ccccc3)cc2CC1=O | active
C[C@@H]1CN([C@H](C)CO)C(=O)Cc2cc(NC(=O)Nc3ccc(C(F)(F)F)cc3)ccc2O[C@H]1CN(C)Cc1ccncc1 | inactive
C[C@H](CO)N1C[C@H](C)[C@H](CN(C)Cc2ccccc2)OCCCC[C@H](C)Oc2ccc(NC(=O)Nc3ccc(F)cc3)cc2C1=O | inactive
C[C@@H]1CCCCO[C@H](CN(C)CC2CCCCC2)[C@H](C)CN([C@@H](C)CO)C(=O)c2cc(NC(=O)Nc3ccccc3)ccc2O1 | inactive
COc1ccccc1CNC(=O)C[C@@H]1C[C@H]2c3cc(NC(=O)c4ccc5c(c4)OCO5)ccc3O[C@H]2[C@H](CO)O1 | active
COc1ccc(CN(C)C[C@H]2Oc3ccc(NC(=O)C4CC4)cc3CC(=O)N([C@@H](C)CO)C[C@H]2C)cc1 | inactive
CC(C)NC(=O)N(C)C[C@H]1OCCCC[C@@H](C)Oc2ccc(NC(=O)Nc3ccc(C(F)(F)F)cc3)cc2C(=O)N([C@@H](C)CO)C[C@H]1C | inactive
C[C@H](CO)N1C[C@H](C)[C@H](CN(C)S(=O)(=O)c2ccc(F)cc2)Oc2ccc(NS(=O)(=O)c3ccc(F)cc3)cc2C1=O | inactive
NCc1cccc(-c2ccccc2)c1 | inactive
C[C@@H]1CCCCO[C@@H](CN(C)Cc2ccccc2)[C@H](C)CN([C@H](C)CO)C(=O)c2cc(NC(=O)Nc3cccc4ccccc34)ccc2O1 | inactive
COc1ccc(NC(=O)Nc2ccc3c(c2)CC(=O)N([C@@H](C)CO)C[C@H](C)[C@@H](CN(C)Cc2ccc(Cl)c(Cl)c2)O3)cc1 | inactive
CC(=O)O.Cc1c(-c2ccc(O)cc2)n(Cc2ccc(OCCN3CCCCCC3)cc2)c2ccc(O)cc12 | inactive
C[C@H](CO)N1C[C@H](C)[C@H](CN(C)C(=O)Nc2ccccc2)Oc2ccc(NC(=O)Nc3ccc(C(F)(F)F)cc3)cc2C1=O | active
C[C@@H]1CN([C@@H](C)CO)S(=O)(=O)c2ccc(Br)cc2O[C@H]1CN(C)C(=O)c1ccncc1 | inactive
COc1ccc(CN(C)C[C@@H]2OCCCC[C@@H](C)Oc3ccc(NC(=O)Nc4ccc(C(F)(F)F)cc4)cc3C(=O)N([C@H](C)CO)C[C@@H]2C)cc1 | active
C[C@@H]1CN([C@H](C)CO)C(=O)c2cccc(NC(=O)Nc3cccc4ccccc34)c2O[C@@H]1CN(C)C(=O)Nc1ccccc1 | inactive
C[C@@H]1CN([C@@H](C)CO)S(=O)(=O)c2ccc(C#CCC3CCCC3)cc2O[C@@H]1CN(C)C(=O)CN(C)C | inactive

SMILES | cytotoxicity call
Cc1ccc(-n2nc(C(C)(C)C)cc2NC(=O)Nc2ccc(OCCN3CCOCC3)c3ccccc23)cc1 | active
C[C@@H]1CN([C@H](C)CO)C(=O)c2cc(NC(=O)Nc3ccc(C(F)(F)F)cc3)ccc2O[C@@H](C)CCCCO[C@H]1CN(C)S(=O)(=O)c1ccc(F)cc1 | inactive
CC(C)(O)CC(=O)NCCn1ccc2ncnc(Nc3ccc(Oc4cccc(C(F)(F)F)c4)c(Cl)c3)c21 | inactive
C[C@@H]1CN([C@@H](C)CO)C(=O)c2cc(NC(=O)Nc3ccccc3)ccc2O[C@H]1CN(C)S(C)(=O)=O | inactive
COc1ccc(NC(=O)Nc2ccc3c(c2)CC(=O)N([C@H](C)CO)C[C@H](C)[C@H](CN(C)Cc2ccc(Oc4ccccc4)cc2)O3)cc1 | inactive
COc1ccc(NC(=O)N(C)C[C@H]2Oc3ccc(NC(=O)Nc4ccc(C(F)(F)F)cc4)cc3C(=O)N([C@@H](C)CO)C[C@@H]2C)cc1 | inactive
O=C1O[C@H](c2ccccc2)[C@H](c2ccccc2)N2[C@H]1[C@@H](C(=O)O)[C@]1(C(=O)Nc3ccc(C#CC4=CCCCC4)cc31)[C@H]2c1ccccc1OCCO | inactive
C[C@@H]1CCCCO[C@@H](CN(C)C(=O)Nc2ccc3c(c2)OCO3)[C@@H](C)CN([C@H](C)CO)C(=O)c2cc(NC(=O)CCCCCC(=O)Nc3ccccc3N)ccc2O1 | inactive
C[C@H]1CN([C@@H](C)CO)C(=O)Cc2cc(NC(=O)Nc3cccc4ccccc34)ccc2O[C@@H]1CN(C)Cc1ccc(-c2ccccc2)cc1 | active
C[C@H](CO)N1C[C@H](C)[C@@H](CN(C)C(=O)NC2CCCCC2)Oc2ccc(NC(=O)Nc3cccc4ccccc34)cc2C1=O | inactive
C[C@H]1CN([C@@H](C)CO)C(=O)c2cccc(NC(=O)Nc3cccc4ccccc34)c2O[C@H]1CN(C)C(=O)NC1CCCCC1 | inactive
C[C@H](CO)N1C[C@H](C)[C@H](CN(C)Cc2ccc(Cl)c(Cl)c2)Oc2ccc(NS(=O)(=O)c3ccc(F)cc3)cc2C1=O | inactive
COc1ccc2c3c(n(c2c1)C)[C@@H](CO)N(C[C@]13CN(C1)S(=O)(=O)c1cn(cn1)C)C(=O)Nc1ccc(cc1)F | inactive
C[C@@H]1CN([C@@H](C)CO)S(=O)(=O)c2ccc(Br)cc2O[C@@H]1CN(C)C(=O)c1cnccn1 | inactive
NC(=O)CCN1C(=O)c2ccccc2C1=O | inactive
CNc1ccc(-c2nc(N3CCOCC3)c3sc(CN(C)c4ncc(C(=O)NO)cn4)cc3n2)cn1 | active
C[C@@H]1CCCCO[C@H](CN(C)C(=O)Nc2cccc3ccccc23)[C@H](C)CN([C@@H](C)CO)C(=O)c2cc(NS(=O)(=O)c3cn(C)cn3)ccc2O1 | inactive
COc1ccc(C[C@H](N)C(=O)N[C@H]2[C@@H](O)[C@@H](n3cnc4c(N(C)C)ncnc43)O[C@@H]2CO)cc1 | active
C[C@@H]1CCCCO[C@@H](CN(C)Cc2ccc(Cl)c(Cl)c2)[C@@H](C)CN([C@@H](C)CO)C(=O)c2cc(NS(=O)(=O)c3ccc(Cl)cc3)ccc2O1 | active
Cc1noc(C)c1NC(=O)N(C)C[C@H]1Oc2c(NC(=O)Nc3ccc(C(F)(F)F)cc3)cccc2C(=O)N([C@H](C)CO)C[C@@H]1C | inactive
